Compounds with a hit are over-represented: about 19% of the library has one in this group of screens.
IL-1B inflam inh = blocks inflammasome-driven IL-1 beta release; THP-1 LPS/ATP IL-1B secretion, AlphaLISA, 16 h; stronger effect = lower value; activity change, % at 57.5 µM; hit rate 4.7% among 360,000; AID 743279; in the data active = activity change below about -50%; inconclusive = mostly about -30% to -49%
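THP-1 cells pretreated 1 hr with compounds (up to 57.5 uM final), then stimulated with LPS (250 ng/mL final) plus ATP (1.25 mM final); secreted IL-1B measured by AlphaLISA after 16 hr, decreased signal indicating inhibition.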
HT1080NT lethal = kills 2HG-producing HT-1080-NT fibrosarcoma cells; Potency, µM (highest dose often 46.1 µM), inactives show at the top dose activity, negative = less viability, most hits filed as cytotoxic; hit rate 1.6% among 360,000; AID 686970; HT-1080-NT fibrosarcoma viability, CellTiter-Glo ATP luminescence, 48 h;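 note: NT is the 2HG producing partner of a matched IDH1 knockdown line; potency is the fitted concentration of half-maximal effect; 0% = DMSO-treated cells and -100% = media-only wells without cells; nearly all actives have a fitted effect of over 55% in size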
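Read-out is CellTiter-Glo luminescence after 10 minutes at room temperature, following 48 hours' compound treatment of HT-1080-NT cells (750 cells/well, RPMI, 5% FBS, 37 degrees C).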
TDP1 cell noCPT = qHTS for Inhibitors of human tyrosyl-DNA phosphodiesterase 1 (TDP1): qHTS in cells in absence of CPT; DT40 Tdp1-/- hTDP1 cells, no CPT, ATP luminescence, 48 h; Potency, µM (top dose mostly 46.2 µM), for the others: at the top dose activity change, negative = growth inhibition, hits mostly inhibitors; hit rate 15% among 420,000; note: potency is the fitted concentration of half-maximal effect; nearly all actives have a fitted effect of over 55% in size
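No-CPT arm: Tdp1-/-;hTDP1 DT40 cells (400/well) plus compounds, incubated ≥48 hr at 37 °C. Readout CellTiter-Glo luminescence.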
TDP1 cell CPT = growth inhibition of DT40 Tdp1-/-;hTDP1 cells with camptothecin (screen for TDP1 inhibitors) | chicken DT40 Tdp1-/-;hTDP1 cells + 20 nM CPT, ATP luminescence, 48 h | Potency, µM (highest dose often 46.2 µM), inactives show at the highest dose activity change, negative = growth inhibition, most hits filed as inhibitors | hit rate 12% among 420,000 | AID 686979; note: potency is the fitted concentration of half-maximal effect; nearly all actives have a fitted effect of over 55% in size
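Chicken DT40 Tdp1-/- cells stably complemented with human TDP1 were seeded at 400 cells/well in medium containing 20 nM camptothecin, exposed to pin-transferred compounds, and grown at 37 °C for at least 48 hr. Viability was read as ATP luminescence.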
HT1080 IDH1KD tx = toxicity to HT-1080 IDH1 knockdown cells (counter line). hit rate 2% among 360,000. Potency, µM (highest dose often 46.1 µM), for the others: top-dose activity, negative = toxicity, hits mostly cytotoxic. HT-1080 IDH1 knockdown viability, ATP luminescence, 48 h. AID 686971;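 note: potency is the fitted concentration of half-maximal effect; 0% = DMSO wells and -100% = cell-free medium wells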
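Cytotoxicity counter-line: IDH1KD HT-1080, 48 h, CellTiter-Glo. Curves classed by r2, magnitude and activity.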
* = called active by the depositor; ? = inconclusive; nt = no result shown; [ ] = another dose, or the depositor's remark. Unless noted, calls come from the whole dose curve; as a rule, active = well fitted curve in the direction sought with a large enough effect; inconclusive = small, poorly fitted or top-dose-only effect, or another doubt; inactive = no such curve, though single readings can be large; an effect the other way counts as inactive or inconclusive. Unless noted, % is set by controls: 0 for no effect and ±100 for the full control effect.

SMILES | IL-1B inflam inh | HT1080NT lethal | TDP1 cell noCPT | TDP1 cell CPT | HT1080 IDH1KD tx
NCCCCNS(=O)(=O)c1ccc2c(Cl)cccc2c1 | nt | nt | 11.9µM* | 11.9µM* | nt
COc1ccc(CCNc2cc(C)nc3c(-c4ccccc4OC)cnn23)cc1OC | -3.9 | -2.6% | 18.4µM* | ? | -22.8%
CCOc1ccc(OCCC(=O)OCC(=O)Nc2cc(OCC)c(N3CCOCC3)cc2OCC)cc1 | -13.1 | -11.7% | 25.9µM* | 18.4µM* | -9.7%
COc1ccccc1CNC(=O)C/C(C)=N/NC(=O)Cc1ccc(Cl)cc1 | -1.8 | -0.2% | -0.8% | -0.2% | -0.6%
C/C(=N/O)c1ccc2c(c1)OCCOCCOc1cc(/C(C)=N/O)ccc1OCCOCCO2 | -19.4 | 1.1% | 16.4µM* | ? | 8.5%
CCc1cccc(C)c1NC(=O)COCc1cc(-c2ccc3c(c2)OCO3)on1 | nt | nt | ? | 23.1µM* | nt
C[C@@]12C(=O)N(Cc3ccc(F)cc3)CC(=O)N1[C@H]1c3cc(Cl)ccc3OC[C@@H]1[C@@H]2c1ccccc1 | ? | -8.0% | 18.4µM* | 23.1µM* | -10.8%
Cc1cc(C)c(S(=O)(=O)N(C)c2ccccc2)c(C)c1 | ? | 8.3% | -9.2% | ? | 14.3%
c1ccc2c(CCNc3ncnc4nc[nH]c34)c[nH]c2c1 | 72.8 | -25.4% | 11.6µM* | 6.51µM* | ?
CC(C)c1ccc(NCCC(=O)c2ccc(Br)cc2)cc1 | 14.2 | 25.9% | -20.3% | -18.6% | 14.6%
COc1cc(/C=C2/SC(=S)N(Cc3ccccc3)C2=O)ccc1OS(C)(=O)=O | 4.2 | -4.2% | ? | ? | -2.8%
Cc1ccc2nc(-c3ccncc3)cc(C(=O)NCCc3ccc(F)cc3)c2c1 | 2.0 | -2.8% | ? | ? | -7.1%
O=C(N/C(=C\c1cccc([N+](=O)[O-])c1)C(=O)N1CCCCC1)c1cccs1 | -9.9 | 4.1% | -27.2% | -7.2% | -6.8%
Cc1nc(-n2nc(C)c(Cc3ccc4c(c3)OCO4)c2C)sc1C(=O)Nc1ccc(Cl)cc1 | nt | nt | -29.4% | -18.7% | nt
CCOC(=O)c1cnc(SC2CCc3ccccc3C2=O)nc1N (centres undefined) | 21.0 | -7.7% | -20.2% | ? | ?
CCN(Cc1cc(=O)n2cc(Cl)c(C)c(Cl)c2n1)Cc1nc2ccccc2c(=O)[nH]1 | 33.3 | -8.4% | 18.4µM* | -6.6% | -16.1%
Cc1ccc(Cl)cc1N1CCN(C(=O)c2sc3nc4n(c(=O)c3c2C)CCC4)CC1 | nt | nt | 14.6µM* | 14.6µM* | nt
COc1ccccc1CCNC(=O)C(=O)NCCC1CCCCN1S(=O)(=O)c1ccccc1 (centres undefined) | -14.7 | -13.0% | 16.4µM* | ? | -16.2%
CCCN1C(=O)/C(=C/c2c(N3CCNC(=O)C3CC(=O)OCC)nc3c(C)cccn3c2=O)SC1=S (centres undefined) | 14.8 | 13.8% | 16.4µM* | 18.4µM* | 7.8%
CC(N)c1csc(Nc2ncccn2)n1 (centres undefined) | 1.4 | -1.2% | ? | -11.3% | 4.3%
CN1CCN(C(c2cccc(Cl)c2)c2ccccc2Cl)CC1 (centres undefined) | nt | -13.4% | ? | ? | -20.2%
Cc1cccc(-c2ccc3c(c2)C2CC3CCN2)c1 (centres undefined) | 0.0 | -15.0% | 14.6µM* | 20.6µM* | -4.1%
CCOC(=O)C1CCCN(C(=O)c2ccccc2NC(=O)c2nsc3ccccc23)C1 (centres undefined) | nt | nt | ? | 16.4µM* | nt
CCCn1nnc(NC(=O)c2cc(Br)cc(Br)c2OC)n1 | -5.7 | 8.0% | -22.8% | -24.7% | 7.7%
O=c1[nH]c(SCc2cccc(Cl)c2)nc2[nH]ncc12 | -19.2 | -3.7% | -26.6% | ? | ?
SMILES | IL-1B inflam inh | HT1080NT lethal | TDP1 cell noCPT | TDP1 cell CPT | HT1080 IDH1KD tx
Cn1ncc(Cl)c1C(=O)Nc1cccc(Cl)c1 | -19.1 | -0.8% | -17.3% | -10.2% | 3.8%
COC(=O)c1ccc(NC(=S)NC(=O)C2CCC2)cc1 | -9.6 | ? | 13.5% | 0.3% | 16.5%
CC(=O)c1c(C)[nH]c(C(=O)OCc2ccc([N+](=O)[O-])cc2)c1C | 19.9 | 1.6% | ? | ? | -1.4%
O=C(CSc1nc2ccccc2s1)N/N=C/c1cc([N+](=O)[O-])ccc1O | 81.8 | -4.4% | ? | ? | ?
Cc1ccnc2c(N)cccc12 | nt | nt | 12.6µM* | ? | nt
Cc1cccc(/C=C2/Sc3ccc(C(=O)N4CCOCC4)cc3NC2=O)c1 | -13.0 | 12.4% | ? | ? | 0.0%
Cc1ccc(-c2csc3nnc(SCC(=O)Nc4nsc(-c5ccccc5)n4)n23)cc1 | -23.5 | ? | 23.1µM* | 20.6µM* | ?
CS(=O)(=O)N1CCN(C(=O)Cc2ccccc2Cl)CC1 | -7.0 | ? | -4.0% | -0.8% | 11.0%
CCOC(=O)/C=C/c1cccc(C)c1O | 1.7 | 22.4% | ? | -14.8% | 25.7%
C=CCN1C(=O)OC2(CCCCC2)C1(C)O (centres undefined) | 6.9 | 12.8% | -21.4% | -5.3% | 12.4%
CCN(C[C@H]1N[C@@](CC)(C(=O)OC)[C@H]2C(=O)N(C)C(=O)[C@@H]12)S(=O)(=O)c1ccc(OC(F)(F)F)cc1 | 8.0 | -2.1% | ? | ? | -4.3%
O=C(CSCc1nc2ccccc2[nH]1)N1CCN(c2ccc(F)cc2)CC1 | ? | -0.4% | 18.4µM* | 23.1µM* | ?
COCc1cc(C)n(CC(=O)Nc2ccc(N3CCOCC3)cc2)c(=O)c1C#N | 12.9 | 0.9% | -18.2% | -11.2% | -0.2%
COc1ccc2[nH]c(=O)c(CN(Cc3cccs3)Cc3nnnn3C(C)(C)C)cc2c1 | -7.6 | -13.2% | 23.1µM* | ? | ?
O=C(C=Cc1ccccc1)CC(c1ccccc1)N1CCOCC1 (centres undefined) | -97.6* | 4.11µM* | 3.26µM* | 4.11µM* | ?
COc1ccc(-c2cc(=O)oc3cc(OCC(=O)NCCCn4ccnc4)ccc23)cc1 | -4.8 | -0.2% | ? | 20.6µM* | -2.2%
CC1CCN(Cc2c(C(=O)N/N=C/c3ccc(C(C)C)cc3)nnn2-c2nonc2N)CC1 | -3.7 | -15.3% | ? | ? | -19.6%
Cc1c(C(=O)NCc2cccc(C(F)(F)F)c2)sc(=O)n1Cc1ccccc1F | -3.5 | -20.8% | 25.9µM* | ? | -14.9%
CCc1cccc(C)c1NC(=O)Cn1ccn(-c2ccc(F)cc2)c(=O)c1=O | nt | nt | 6.8% | 9.9% | nt
CCOc1cc2sc(N3CCC(C(=O)Nc4cc(C)cc(C)c4)CC3)nc2cc1Br | nt | nt | -54.1% | 20.6µM* | nt
CC(C)Oc1ccc(C(CCN)C2CCCCC2)cc1 (centres undefined) | -98.7* | 14.6µM* | 8.2µM* | 13µM* | 14.6µM*

Screens as filed in PubChem.
